# Source: PubChem BioAssay (National Center for Advancing Translational Sciences (NCATS))
# GLP-1R agonist = GLP-1 receptor (human) agonism. 380,000 compounds, 0.007% hits. AID 624172. HEK293 GLP-1R CRE-luciferase, luminescence, 4-6 h; cells express a hypersensitive GLP-1R form. P43220. Potency, µM (highest dose often 45.6 µM), without a hit: at the top dose activation, actives largely listed as activators; also: % of control where 0% means no effect
# Target sequence (P43220 whole entry, looked up): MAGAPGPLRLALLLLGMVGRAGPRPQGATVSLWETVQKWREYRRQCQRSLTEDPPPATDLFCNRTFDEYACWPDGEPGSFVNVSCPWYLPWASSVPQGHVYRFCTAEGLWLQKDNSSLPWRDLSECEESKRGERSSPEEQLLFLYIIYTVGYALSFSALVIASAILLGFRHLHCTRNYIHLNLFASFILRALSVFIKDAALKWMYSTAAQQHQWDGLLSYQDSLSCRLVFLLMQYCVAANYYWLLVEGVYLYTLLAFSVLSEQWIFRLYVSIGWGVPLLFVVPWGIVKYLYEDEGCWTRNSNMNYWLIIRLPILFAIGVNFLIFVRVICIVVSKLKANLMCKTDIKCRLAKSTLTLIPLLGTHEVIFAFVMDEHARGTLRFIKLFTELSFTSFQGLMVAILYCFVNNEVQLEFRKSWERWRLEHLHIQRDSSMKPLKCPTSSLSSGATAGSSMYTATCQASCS
# PTHR1 agonist = agonists of human PTHR1 parathyroid hormone receptor; Q03431; 410,000 compounds, 0.075% hits; Potency, µM (top dose mostly 115 µM), without a hit: at the top dose activation, hits mostly activators; HEK293 GP2 PTHR1 cells, GloSensor cAMP luminescence, 1 h; also: nearly all actives have a fitted effect of over 55% in size
#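 HEK-293-derived GP2 cells expressing PTHR1 and a GloSensor cAMP reporter, 3,000/well, plated overnight, given luciferin plus IBMX (each 0.5 mM as added) for 1 h at 37 °C, then compound for 1 h at 37 °C. Luminescence was read after 15 min at room temperature.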
# GLP1R inv ag = inverse agonists of human GLP-1 receptor; P43220; HEK293 GLP-1R CRE-luciferase, luminescence, 24 h; GLP-1R form is constitutively active; Potency, µM (doses to about 38.3 µM), inactives show at the top dose activity change, negative = inhibition, actives largely listed as inhibitors; 410,000 compounds, 1.6% hits; also: % is scaled to controls: 0 for no effect and ±100 for the full control effect; nearly all actives have a fitted effect of over 55% in size
#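 Stable HEK293 clone (constitutively active GLP-1R + cAMP-response luciferase); 200 cells/uL plated, 12 h pre-culture, compound 24 hr, 37 deg C/5% CO2; detection reagent 12 min RT; luminescence.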
# GLP1R cytotox = cytotoxicity counter-screen for GLP-1 receptor inverse agonists; HEK293 cAMP-luciferase reporter cells, luminescence, 24 h; Potency, µM (highest dose often 38.3 µM), for the others: at the highest dose activity change, negative = inhibition, hits mostly inhibitors; 410,000 compounds, 0.13% hits; AID 624418;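 also: loss of luciferase light is scored as toxicity; % is scaled to controls: 0 for no effect and ±100 for the full control effect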
#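 Compound-treated cells are incubated 24 hr at 37 deg C under 5% CO2 after a 12 hour attachment period, then luciferase detection reagent is added and luminescence is measured following 12 min at room temperature; lowered signal indicates toxicity.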
# * marks the source's active call; other numbers are inactive results; i = inactive; u = inconclusive; x = no result shown; [ ] = another dose, or the depositor's remark. An excerpt weighted towards active compounds, which were near 1.7% of everything screened. Calls follow the shape of the dose curve; as a rule, active = well fitted curve in the direction sought with a large enough effect; inconclusive = small, poorly fitted or top-dose-only effect, or another doubt; inactive = no such curve, though single readings can be large; an effect the other way counts as inactive or inconclusive. Potency is read from the fitted curve at half-maximal effect.
SMILES,GLP-1R agonist,PTHR1 agonist,GLP1R inv ag,GLP1R cytotox
COc1cc(O)ccc1-c1nc2cc(C)ccn2c1Nc1ccccc1C,x,-7%,10µM*,-27%
O=c1c2cnn(-c3ccccc3)c2nc(-c2cccs2)n1-c1cccc(Cl)c1,5%,-36%,8.9µM*,-5%
Fc1ccc(-c2noc3ncnc(N4CCCCC4)c23)cc1,x,-18%,-24%,0%
Cc1ccc(-c2nc(CS(=O)(=O)CC(=O)Nc3ccc(Br)cc3F)c(C)o2)cc1,x,i,-9%,1%
COC(=O)c1cc(NC(=O)c2ccc3c(c2)N(Cc2cccc(Cl)c2)C(=O)c2ccccc2S3=O)cc(C(=O)OC)c1 (stereo not given),x,i,18%,-1%
O=C(NCC1CCN(Cc2cccc(Cl)c2)CC1)Nc1ccccc1Cl,10%,i,10µM*,-8%
OC(C#Cc1ccccc1)(c1ccccc1)c1ccccc1,15%,-24%,4.5µM*,u
CCn1nc(C)c2c(-c3ccccc3)cc(=O)n(C(C)C(=O)NCCc3ccc(OC)c(OC)c3)c21 (stereo not given),x,i,-27%,-2%
CCCNC1=C(N(C(C)=O)c2cccc(F)c2)C(=O)c2ccccc2C1=O,-40%,i,8.9µM*,u
CCCCCn1c(=O)[nH]c2cc(C(=O)N3CCN(c4cccc(C)c4)C(C)C3)ccc2c1=O (stereo not given),-3%,-96%,-12%,-13%
Cc1ccc(S(=O)(=O)N2CCOCC2)cc1NC(=O)CN1CCC(Cc2ccccc2)CC1,10%,-28%,7.1µM*,-7%
CCc1ccccc1N(CC)C(=O)CCc1nc(-c2ccc(C)cc2)no1,6%,-19%,8.9µM*,2%
Cc1ccc(CNC(=O)c2c(Nc3c(C)cccc3C)sc(C(=O)c3ccccc3)c2N)cc1,x,-22%,7.1µM*,-24%
COC(=O)CNC(c1ccccc1)c1cc(Br)ccc1NC(=O)c1ccccc1 (stereo not given),x,i,u,12%
O=C1NC[C@@H](Cc2cccc3ccccc23)N(CC2(c3ccccc3)CC2)C1=O,-3%,-93%,11µM*,3%
CCCN(CCC)c1nn2c(=O)c(C(=O)NCc3cccc(OC)c3)cnc2s1,x,i,-1%,3%
Cc1ccc(Cn2c(CO)cnc2SCC(=O)Nc2ccc(C)c(Cl)c2)cc1,x,-46%,13µM*,-6%
CCOC(=O)c1c(S(=O)(=O)N2CCC(C(=O)N3CCN(c4cccc(C)c4C)CC3)CC2)c(C)n(C)c1C,x,-26%,u,-11%
COc1ccc(C(=O)Nc2nnc(SCc3cc(=O)n4cccc(C)c4n3)s2)cc1,x,-23%,16%,-2%
CC(=O)Nc1sc2c(c1C#N)CCCC2,12%,i,13%,18%
O=C1c2ccccc2-c2onc3c(N4CCN(CCO)CC4)cc(N4CCN(C(=O)c5ccco5)CC4)c1c23,6%,-25%,11µM*,u
COc1ccc(-c2cc3c(=O)n(CC(=O)NCCCN4CCC(Cc5ccccc5)CC4)ncn3n2)cc1,0%,-53%,2.2µM*,-1%
CC(C)(C)NCC(=Cc1ccccc1)C(=O)c1ccccc1,-28%,-39%,u,5µM*
NC(=S)N/N=C1\CC(c2ccc3c(c2)OCCO3)Oc2ccc(F)cc21 (stereo not given),25%,-11%,3.5µM*,u
CCCCN(CC)C(=O)CSc1nc2n[nH]c(C)c2c(=N)n1-c1cccc(Cl)c1,x,i,1%,-6%
SMILES,GLP-1R agonist,PTHR1 agonist,GLP1R inv ag,GLP1R cytotox
COc1ccc(CC(=O)NCc2ccc3c(c2)CCN3C(C)=O)cc1,x,i,14%,-5%
CCOC(=O)C(NC(=O)c1ccccc1Cl)(Nc1ccc(C)c(C)c1)C(F)(F)F (stereo not given),-4%,0%,-29%,-11%
Cc1ccc(NC(=S)N2CCC(c3ccc(C)cc3)C2)cc1 (stereo not given),19%,i,u,-26%
COc1cc(/C=N/Nc2nc(Nc3ccccc3)nc(-n3nc(C)cc3C)n2)cc(OC)c1OC,18%,-20%,u,u
C/C(=N\Nc1nc2ccccc2nc1C)c1ccccc1O,7%,i,u,-51%
Cc1ccc(C)c(NC(=O)Cn2c(=O)n(Cc3ccco3)c(=O)c3oc4ccccc4c32)c1,x,13%,0%,0%
CCc1cccc(NC(=O)Cn2c(=O)n3nc(-c4cccc(F)c4)nc3c3ccccc32)c1,x,-5%,15%,6%
Cc1nn2c(NC(C)C)c3c(nc2c1-c1ccccc1)CCC3,23%,-61%,10µM*,-8%
Cc1cccc(C2=NN(c3ccccc3)[C@@H](C(=O)N3CCOC3=O)[C@@H]2c2ccc(F)cc2)c1,1%,-9%,13µM*,125%
CCN1CCN(CC(=O)Nc2ccc(S(=O)(=O)N3C(C)CCCC3C)cc2)CC1 (stereo not given),12%,i,11µM*,4%
C=C(C)COc1ccc(-c2ncnc(C(F)(F)F)c2-c2ccc(OC)cc2)c(O)c1,18%,-10%,7.9µM*,2%
COc1ccc2c(c1)C=C(CN1CCC(CO)(CCc3ccccc3)CC1)CO2,22%,-3%,u,1%
CC(C)c1cc(-c2cc(C(=O)NCc3ccccc3)on2)nc(NC2CCCC2)n1,-2%,-15%,-13%,-10%
O=C(N[C@@H]1CCC(=O)N(CC[C@H](Sc2ccc(Br)cc2)c2ccccc2)CC1)OCc1ccccc1,8%,-68%,u,-22%
CCc1ccc(N2CCn3c2nc2c3c(=O)n(CCCc3ccccc3)c(=O)n2C)cc1,x,-12%,11%,24%
C=CCC1(CC=C)CCCN1C(=O)c1cc(COc2ccc(F)c(F)c2)on1,4%,-69%,2.8µM*,8%
Cc1nn(-c2c(Cl)cc(Cl)cc2Cl)c(=O)c2ccccc12,-2%,-13%,8.9µM*,7%
CCOC(=O)C(CCCOc1ccc(C(C)CC)cc1)C(=O)OCC (stereo not given),-11%,i,10µM*,-15%
O=C(Cn1ncc2ccc(Cl)cc21)NCc1ccc(F)cc1,x,-17%,-2%,3%
O=C(COc1ccc2c(c1)C(=O)CC1(CCCCC1)O2)NCc1ccccn1,33%,-17%[57.5 µM],0%,24%
CCc1cc2c(COC(=O)c3cccc(NS(C)(=O)=O)c3)cc(=O)oc2cc1O,7%,-19%,4µM*,180%
O=C(Nc1cccc(C(=O)N2CCN(c3ccccc3)CC2)c1)c1nsc2ccccc12,x,-4%,49%,3%
CC(C)c1ccc(NC(=O)N2CCN(c3ccc(Cl)c(Cl)c3)CC2)cc1,x,-90%,7.9µM*,-23%
COc1ccc(NC(=O)CCn2cnnn2)cc1,x,i,5%,2%
COc1nnc(-c2ccc(N3CCCCC3)c(NC(=O)c3ccccc3Cl)c2)c2ccccc12,x,-48%,3.5µM*,-11%
